Reference: PubChem BioAssay (NCI)
About 79,000 compounds went through this panel and 15% of them were active in at least one assay; those are over-represented in the sample as a whole. The source made the active and inactive calls. Rule as the data show it: active = growth inhibition above about 70%; inactive = the rest.

Key:
[1] = NCI Yeast Anticancer Drug Screen. Data for the rad52 strain (AID 147);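 also: 0% = growth of vehicle-treated control cultures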; details: S. cerevisiae rad52 mutant growth inhibition, hits give high values
In short: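 Screen used a yeast mutant impaired in DNA repair. After compound exposure, growth was measured. Values reflect inhibition compared with vehicle-treated cells.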

[2] = NCI Yeast Anticancer Drug Screen. Data for the wt1 strain (AID 149);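 also: 0% = growth of vehicle-treated wt1 cultures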; details: S. cerevisiae wt1 strain (SPY 50644) growth inhibition, hits give high values
In short: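 The wt1 strain was treated with compounds, and growth was compared with vehicle-treated cultures to give inhibition.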

[3] = NCI Yeast Anticancer Drug Screen. Data for the rad50EPP+ strain (AID 151);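 also: 0% = growth of vehicle-treated control cultures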; details: S. cerevisiae rad50 mutant strain, hits give high values
In short: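 Exposing the rad50EPP+ strain to each compound, growth was compared with vehicle-only cultures to give inhibition.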

[4] = NCI Yeast Anticancer Drug Screen. Data for the mgt1 strain (AID 153); details: S. cerevisiae mgt1 mutant growth inhibition, hits give high values
In short: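 Genetically defined yeast (mgt1) treated with compound; inhibition of growth expressed against vehicle-treated controls.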

[5] = NCI Yeast Anticancer Drug Screen. Data for the rad50 strain (AID 155);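 also: 0% = growth of vehicle-only cultures of the same strain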; details: S. cerevisiae rad50 strain growth inhibition, hits give high values
In short: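 Cells are treated with compound, grown, and their growth is then scored against vehicle-only cultures of the same repair-deficient yeast strain.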

[6] = NCI Yeast Anticancer Drug Screen. Data for the mec2-1 strain (AID 157); details: S. cerevisiae mec2-1 strain, hits give high values
In short: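 Readout is yeast growth inhibition, normalised to vehicle-treated controls, in the mec2-1 strain exposed to compound.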

[7] = NCI Yeast Anticancer Drug Screen. Data for the rad14 strain (AID 159);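 also: 0% = growth of vehicle-treated control cultures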; details: S. cerevisiae rad14 strain growth inhibition, hits give high values
In short: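 Readout: yeast growth inhibition, referenced to vehicle-only cultures. Strain bears a defined alteration in DNA damage repair.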

[8] = NCI Yeast Anticancer Drug Screen. Data for the sgs1 mgt1 strain (AID 161);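 also: 0% = growth of cultures given vehicle only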; details: S. cerevisiae sgs1 mgt1 strain, hits give high values
In short: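 Compounds are added to genetically altered yeast, and growth is compared with cultures given vehicle alone to give percent inhibition.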

[9] = NCI Yeast Anticancer Drug Screen. Data for the CLN2oe strain (AID 163);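 also: 0% = growth of vehicle-only control cultures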; details: S. cerevisiae CLN2oe strain, hits give high values
In short: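 Values reflect how much compound exposure reduced yeast growth, referenced to vehicle-exposed cells. Assay organism is a strain with a defined genetic change affecting cell-cycle control.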

[10] = NCI Yeast Anticancer Drug Screen. Data for the cln2 rad14 strain (AID 165);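 also: 0% = growth equal to vehicle treated cultures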; details: S. cerevisiae cln2 rad14 strain, hits give high values
In short: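 Relative to vehicle controls, growth inhibition of compound-treated cln2 rad14 yeast was recorded.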

[11] = NCI Yeast Anticancer Drug Screen. Data for the bub3 strain (AID 167); details: S. cerevisiae bub3 mutant strain, hits give high values
In short: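 Part of a panel of yeast mutants defective in DNA damage repair or cell cycle regulation. Each strain is grown with compound, and inhibition is calculated relative to solvent-treated cultures.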

[12] = NCI Yeast Anticancer Drug Screen. Data for the wt2 strain (AID 169);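 also: 0% = growth of vehicle-treated yeast cultures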; details: S. cerevisiae wt2 strain growth inhibition, hits give high values
In short: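 Values express reduction in yeast growth under compound treatment, referenced to vehicle-treated cells.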

[13] = NCI Yeast Anticancer Drug Screen. Data for the mlh1 strain (AID 171);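 also: 0% = growth of vehicle-treated control cultures of the same strain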; details: S. cerevisiae mlh1 strain growth inhibition, hits give high values
In short: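 Steps: expose the defined-mutant yeast strain to compound; expose a parallel culture to vehicle; measure growth; express compound effect as inhibition relative to the vehicle culture.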

[14] = NCI Yeast Anticancer Drug Screen. Data for the sgs1 strain (AID 173);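 also: 0% = growth of vehicle-only control cultures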; details: S. cerevisiae sgs1 mutant, hits give high values
In short: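 Treat defined-mutant yeast with compound; measure growth; calculate inhibition relative to vehicle-treated cells.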

[15] = NCI Yeast Anticancer Drug Screen. Data for the mlh1 rad18 strain (AID 175); details: S. cerevisiae mlh1 rad18 strain growth inhibition, hits give high values
In short: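 Test agents were incubated with a yeast strain of defined genotype (DNA damage repair defect). Inhibition of growth was derived by comparison with vehicle-exposed cultures.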

[16] = NCI Yeast Anticancer Drug Screen. Data for the rad18 strain (AID 177); details: S. cerevisiae rad18 mutant growth inhibition, hits give high values
In short: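 A genetically defined yeast mutant impaired in DNA damage repair was treated with test compounds, then its growth was measured against cultures receiving vehicle alone.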

[17] = at 5.0 µM (retest, dose inferred, filed as 0.5)
[18] = at 50.0 µM (retest, dose inferred, filed as 5.0)

Measured: growth inhibition

CCCCCCCCN1COCC(COc2ccccc2C)OC1 (stereo not drawn)
inactive: [1]; at 1.2 µM -3% | [1]; at 3.7 µM 0% | [1]; at 11.0 µM 1% | [1]; at 33.0 µM 13% | [2]; at 1.2 µM -1% | [2]; at 3.7 µM -1% | [2]; at 11.0 µM 2% | [2]; at 33.0 µM 8% | [3]; at 1.2 µM -7% | [3]; at 3.7 µM -4% | [3]; at 11.0 µM -2% | [3]; at 33.0 µM 11% | [3]; at 100.0 µM 18% | [4]; at 1.2 µM -1% | [4]; at 3.7 µM -2% | [4]; at 11.0 µM 0% | [4]; at 33.0 µM 5% | [5]; at 1.2 µM -2% | [5]; at 3.7 µM -4% | [5]; [17] 0% | [5]; at 11.0 µM 3% | [5]; at 33.0 µM 5% | [5]; [18] 5% | [6]; at 1.2 µM -4% | [6]; at 3.7 µM -4% | [6]; [17] 3% | [6]; at 11.0 µM -6% | [6]; at 33.0 µM 2% | [6]; [18] -7% | [7]; at 1.2 µM 0% | [7]; at 3.7 µM 1% | [7]; at 11.0 µM 1% | [7]; at 33.0 µM 22% | [8]; [17] -1% | [8]; [18] 1% | [9]; at 1.2 µM -4% | [9]; at 3.7 µM 0% | [9]; at 11.0 µM -58% | [9]; at 33.0 µM 9% | [10]; [17] 20% | [10]; [18] 44% | [10]; at 50.0 µM 55.2% | [11]; at 1.2 µM -9% | [11]; at 3.7 µM -7% | [11]; [17] -25% | [11]; at 11.0 µM 5% | [11]; at 33.0 µM 15% | [11]; [18] 1% | [12]; at 1.2 µM -1% | [12]; at 3.7 µM 0% | [12]; at 11.0 µM 0% | [12]; at 33.0 µM 13% | [13]; at 1.2 µM -1% | [13]; at 3.7 µM 0% | [13]; at 11.0 µM 0% | [13]; at 33.0 µM -17% | [14]; at 1.2 µM -3% | [14]; at 3.7 µM -2% | [14]; at 11.0 µM 0% | [14]; at 33.0 µM 22% | [15]; [17] -8% | [15]; [18] -2% | [16]; at 1.2 µM -15% | [16]; at 3.7 µM -4% | [16]; at 11.0 µM 4% | [16]; at 33.0 µM 11%
active: [1]; at 100.0 µM 99% | [2]; at 100.0 µM 96% | [4]; at 100.0 µM 99% | [5]; at 50.0 µM 97.3% | [5]; at 100.0 µM 99% | [6]; at 50.0 µM 85.3% | [6]; at 100.0 µM 99% | [7]; at 100.0 µM 99% | [8]; at 50.0 µM 93.3% | [9]; at 100.0 µM 99% | [11]; at 50.0 µM 76.5% | [11]; at 100.0 µM 98% | [12]; at 100.0 µM 99% | [13]; at 100.0 µM 99% | [14]; at 100.0 µM 99% | [15]; at 50.0 µM 95% | [16]; at 100.0 µM 99%

CN(C)N=Nc1ccc(N(C)C)cc1
inactive: [1]; at 1.2 µM -1% | [1]; at 3.7 µM 1% | [1]; at 11.0 µM 4% | [1]; at 33.0 µM 16% | [1]; at 100.0 µM 53% | [2]; at 1.2 µM 1% | [2]; at 3.7 µM -4% | [2]; at 11.0 µM -3% | [2]; at 33.0 µM -2% | [2]; at 100.0 µM 5% | [3]; at 1.2 µM 4% | [3]; at 3.7 µM 8% | [3]; at 11.0 µM 31% | [3]; at 33.0 µM 53% | [3]; at 100.0 µM 55% | [4]; at 1.2 µM -3% | [4]; at 3.7 µM -3% | [4]; at 11.0 µM -1% | [4]; at 33.0 µM 19% | [4]; at 100.0 µM 12% | [5]; at 1.2 µM 1% | [5]; at 3.7 µM 1% | [5]; [17] -7% | [5]; at 11.0 µM 3% | [5]; at 33.0 µM 5% | [5]; [18] 27% | [5]; at 100.0 µM 14% | [6]; at 1.2 µM 2% | [6]; at 3.7 µM 3% | [6]; [17] -9% | [6]; at 11.0 µM 3% | [6]; at 33.0 µM 7% | [6]; [18] -9% | [6]; at 50.0 µM 16.4% | [6]; at 100.0 µM 9% | [7]; at 1.2 µM -1% | [7]; at 3.7 µM 0% | [7]; at 11.0 µM 2% | [7]; at 33.0 µM 3% | [7]; at 100.0 µM 7% | [8]; [17] 2% | [8]; [18] 51% | [8]; at 50.0 µM 20.9% | [9]; at 1.2 µM -2% | [9]; at 3.7 µM -5% | [9]; at 11.0 µM -2% | [9]; at 33.0 µM -2% | [9]; at 100.0 µM -1% | [10]; [17] 2% | [10]; [18] 8% | [10]; at 50.0 µM 44.1% | [11]; at 1.2 µM 0% | [11]; at 3.7 µM -3% | [11]; [17] 18% | [11]; at 11.0 µM -7% | [11]; at 33.0 µM -5% | [11]; [18] 33% | [11]; at 50.0 µM 12.3% | [11]; at 100.0 µM 3%
active: [5]; at 50.0 µM 82.5%
